Measured values taken from PubChem BioAssay AID720597 (Broad Institute, 2013).
Results with a measured potency or affinity are listed apart.

target: NAD-dependent protein deacylase sirtuin-5, mitochondrial (Homo sapiens) (UniProt Q9NXA8); experiment: SIRT5 deacylase inhibitors, dose response, biochemical, fluorescence imaging, cherry-pick, set 6 (AID 720597); conditions: Purified SirT5, succinyl-peptide-AMC/trypsin fluorescence; series mostly up to 15 µM; activity change, negative = inhibition: at the top concentration;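 note: lower AMC signal can also come from blocking the trypsin step; 0% = median of neutral control wells and -100% = median of positive control wells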
Sequence (Q9NXA8 whole entry, looked up): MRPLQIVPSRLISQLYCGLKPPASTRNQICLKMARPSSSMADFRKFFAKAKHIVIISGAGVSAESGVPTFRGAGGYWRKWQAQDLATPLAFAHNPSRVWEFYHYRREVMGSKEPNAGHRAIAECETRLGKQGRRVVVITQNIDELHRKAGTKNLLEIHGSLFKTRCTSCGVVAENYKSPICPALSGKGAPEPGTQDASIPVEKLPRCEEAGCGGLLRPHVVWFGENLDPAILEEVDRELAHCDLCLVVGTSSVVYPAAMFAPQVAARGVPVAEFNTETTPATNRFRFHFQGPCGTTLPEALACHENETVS

Activity change, negative = inhibition, inactive:
Cc1cccc(-c2noc(CN(C(=O)c3ccc(Br)o3)C(C)C)n2)c1 -13.4%
CCCC#Cc1cnc2c(c1)C(=O)N([C@@H](C)CO)C[C@@H](C)[C@H](CN(C)S(=O)(=O)c1cccc(OC)c1)O2 11.7%
C[C@H](CO)N1C[C@H](C)[C@H](CN(C)Cc2ccncc2)Oc2ccc(NC(=O)CCN3CCOCC3)cc2C1=O -11.7%
COc1ccc(S(=O)(=O)Nc2ccc3c(c2)CC(=O)N([C@@H](C)CO)C[C@H](C)[C@H](CN(C)Cc2ccc(C(F)(F)F)cc2)O3)cc1 -13.8% [at 7.5 µM]
COc1ccccc1-c1ccc2c(c1)O[C@@H](CN(C)S(=O)(=O)c1ccc(F)cc1)[C@@H](C)CN([C@H](C)CO)S2(=O)=O 13.8%
O=C(Cc1ccncc1)N[C@H]1CC[C@H](CCn2cc(-c3ccccc3F)nn2)O[C@@H]1CO 1.26%
COc1ccc(NC(=O)N[C@@H]2CC[C@H](CCn3cc(-c4ccc(OC)cc4)nn3)O[C@@H]2CO)cc1 33.9%
Cc1noc(C)c1S(=O)(=O)Nc1ccc2c(c1)CC(=O)N([C@H](C)CO)C[C@H](C)[C@H](CN(C)Cc1ccncc1)O2 -7.37%
COc1ccc(S(=O)(=O)Nc2ccc3c(c2)C(=O)N([C@H](C)CO)C[C@@H](C)[C@@H](CN(C)S(=O)(=O)c2ccccc2)OCCCC[C@@H](C)O3)cc1 -8.5%
COc1cccc(NC(=O)N2CC(=O)N3[C@H](CO)[C@H](c4ccc(C#CCC5CCCC5)cc4)[C@H]3C2)c1 24.2%
COc1ccc(S(=O)(=O)Nc2ccc3c(c2)C(=O)N([C@@H](C)CO)C[C@@H](C)[C@@H](CN(C)Cc2ccc(C(F)(F)F)cc2)OCCCC[C@@H](C)O3)cc1 -5.76%
C[C@@H]1CN([C@@H](C)CO)S(=O)(=O)c2ccc(C#Cc3ccc(F)cc3)cc2O[C@@H]1CN(C)S(=O)(=O)c1ccc(F)cc1 -16.3%
O=C(C1CCCC1)N1CC2(C1)[C@H](c1ccccc1)[C@@H](CO)N2Cc1ccc(Cl)cc1 -8.55%
C[C@@H]1CN([C@H](C)CO)S(=O)(=O)c2ccc(C#Cc3ccc(F)cc3)cc2O[C@H]1CN(C)C(=O)NC1CCCCC1 -8.32%
C=CCOC(=O)[C@@H]1[C@H]2C(=O)O[C@H](c3ccccc3)[C@H](c3ccccc3)N2[C@H](c2ccc(OCCOC(=O)[C@@H]3C[C@@H]4C(=O)N[C@@H](Cc5ccccc5)C(=O)N4[C@@H]3c3ccc(O)cc3)cc2)[C@@]12C(=O)Nc1ccc(I)cc12 12%
CO[C@H]1CN(C)C(=O)c2ccc(NC(C)=O)cc2OC[C@H](C)N(Cc2nccs2)C[C@@H]1C 12.7%
Cc1noc(C)c1S(=O)(=O)Nc1ccc2c(c1)C(=O)N([C@@H](C)CO)C[C@@H](C)[C@H](CN(C)Cc1ccc(Cl)c(Cl)c1)OCCCC[C@@H](C)O2 17%
CCCC#Cc1ccc2c(c1)O[C@H](CN(C)C(=O)c1ccccc1F)[C@@H](C)CN([C@@H](C)CO)S2(=O)=O -29.6%
C[C@H]1CN([C@@H](C)CO)C(=O)c2c(c3ccccc3n2C)-c2ccccc2CO[C@H]1CN(C)Cc1ccccc1 11.1%
O=C(NCC[C@H]1CC[C@H](NS(=O)(=O)c2cccc(F)c2)[C@@H](CO)O1)C1CCOCC1 0.211%
COc1ccc(S(=O)(=O)Nc2ccc3c(c2)C(=O)N([C@@H](C)CO)C[C@@H](C)[C@H](CN(C)Cc2ccc(Oc4ccccc4)cc2)O3)cc1 -10.1%
C[C@@H]1CN([C@@H](C)CO)S(=O)(=O)c2ccc(C#CC3CC3)cc2O[C@H]1CN(C)Cc1ccccc1F -14.8%
C/C=C/c1ccc([C@H]2[C@@H](CO)N(CC3CCCCC3)[C@@H]2CNC(C)C)cc1 -7.06% [at 16 µM]
COc1ccc(CN(C)C[C@H]2OCCCC[C@H](C)Oc3ccc(N(C)C)cc3C(=O)N([C@H](C)CO)C[C@H]2C)cc1 13.1%
C[C@@H]1CN([C@@H](C)CO)C(=O)Cc2cc(NS(=O)(=O)c3ccc(Cl)cc3)ccc2O[C@H]1CN(C)Cc1ccc(Cl)c(Cl)c1 5.95%
C[C@H](CO)N1C[C@H](C)[C@@H](CN(C)Cc2ccncc2)Oc2ncc(C#CCN(C)C)cc2C1=O -24.7%
CCC(=O)N1CCCCN2[C@H](CO)[C@H](c3ccc(-c4cccc(C#N)c4)cc3)[C@@H]2C1 -2.5%
